The subject of one experiment is HEK293. The experiment can be described thus: Cytotoxic Profiling of Annotated Libraries Using Quantitative High-Throughput Screening (AID 1296008). Note: potency is the fitted concentration of half-maximal effect. To be noted: Five cell lines viability, CellTiter-Glo ATP luminescence, 48-72 h; max response: hits give low values. The method in brief: (§1)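 Cytotoxicity was measured as CellTiter-Glo ATP luminescence, read after 10 min at room temperature. Compound treatment of the cells lasted 48 or 72 hr at 37 degrees Celsius in a qHTS format.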

Experiment [1] relates to HaCat. Described as above. The following applies: Five cell lines viability, CellTiter-Glo ATP luminescence, 48-72 h; max response: hits give low values. The method in brief:
as §1

Another experiment concerns KB-3-1. The description is as above. To be noted: Five cell lines viability, CellTiter-Glo ATP luminescence, 48-72 h; max response: hits give low values. The method in brief:
as §1

A further experiment deals with NIH3T3. The description is as above. To be noted: Five cell lines viability, CellTiter-Glo ATP luminescence, 48-72 h; max response: hits give low values. The method in brief:
as §1

The subject of experiment [2] is HACAT. Kind of experiment: qHTS assay to identify novel small-molecules to repurpose for Merkel cell carcinoma treatment (AID 1296009). The following applies: MCC and control cell lines, CellTiter-Glo viability, 72 h. The method in brief: (§2)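 Cell viability, measured as CellTiter-Glo luminescence, was normalized between DMSO and no-cell wells. The cells had been exposed to 8- or 11-point compound dilutions for 72 hr at 37 degree celsius.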

The subject of the next experiment is MCC-13. The description is as above. The following applies: MCC and control cell lines, CellTiter-Glo viability, 72 h; series mostly up to 46 µM. The method in brief:
as §2

The next experiment concerns MKL-1. Described as above. The following applies: MCC and control cell lines, CellTiter-Glo viability, 72 h; series mostly up to 46 µM. The method in brief: as §2
A further experiment relates to MKL-2. Described as above. To be noted: MCC and control cell lines, CellTiter-Glo viability, 72 h; series mostly up to 46 µM. The method in brief:
as §2

The subject of the next experiment is MCC-26. Described as above. The following applies: MCC and control cell lines, CellTiter-Glo viability, 72 h; series mostly up to 46 µM. The method in brief:
as §2

The test system of another experiment is HEK293T. The experiment is described as above. To be noted: MCC and control cell lines, CellTiter-Glo viability, 72 h; at 44.8 µM (top of the series). The method in brief: as §2
Where [3] appears, read: at 44.8 µM (top of the series) unless noted.

“And” between values parts separate entries of the source, which are not always exact repeats. Identical values can stand only once. Results filed as inconclusive are left out. Some compounds were tested as several samples or in several runs, with calls that do not always agree. The source made the active and inactive calls. Calls come from the whole dose curve; as a rule, active = well fitted inhibition curve with a large enough effect; inconclusive = small, poorly fitted or top-dose-only effect; inactive = flat fitted curve, though single readings scatter.
% is set by controls: 0 for no effect and ±100 for the full control effect.
Note: nearly all actives have a fitted effect of over 60% in size.

As to `OC(CN1CCC(Cc2ccc(F)cc2)CC1)c1ccc(Cl)cc1` (centres undefined), the max response with HEK293 is -10.6% (inactive) and 0.0097% (inactive); with HaCat [1], 0.0814% (inactive); in the experiment on KB-3-1 it was -3.87% (inactive) and 8.37% (inactive); in the experiment with NIH3T3, 0.966% (inactive) and 1.02% (inactive). The compound was classed as inactive in the experiment on HaCat [1] and in the experiment with HACAT [2] (setting [3]). Also, the Potency entry in the experiment with MCC-13, with MKL-1 and in the experiment with MKL-2 was “inactive” each time.

In the case of `O=c1[nH]cnc2[nH]ncc12`, the max response in the experiment with HEK293 is -10.4% (inactive); in the experiment on HaCat [1] it was 0.897% (inactive); in the experiment on KB-3-1, 2.11% (inactive) and 5.17% (inactive); with NIH3T3, 4.86% (inactive) and -3.07% (inactive). Further, the call in the experiment with HaCat [1] and with HACAT [2] (setting [3]) was inactive. In addition, the Potency entry with MCC-13, in the experiment with MCC-26, in the experiment on MKL-1 and in the experiment on MKL-2 was “inactive” in each case.

With `COc1ccc([C@@H]2CC(=O)c3c(O)cc(O[C@@H]4O[C@H](CO[C@@H]5O[C@@H](C)[C@H](O)[C@@H](O)[C@@H]5O)[C@@H](O)[C@H](O)[C@@H]4O)cc3O2)cc1O`, the outcome in the experiment on HEK293, in the experiment on KB-3-1, in the experiment on NIH3T3 and with HEK293T was inactive. The max response with HaCat [1] was -2.14% (inactive) and 4.84% (inactive); with KB-3-1, 2.27% (inactive); in the experiment on NIH3T3, 2.09% (inactive). Besides, the Potency result with MCC-13, with MKL-1 and in the experiment with MKL-2 was “inactive” in each case.

Regarding `O=C1CCc2cc(OCCCCc3nnnn3C3CCCCC3)ccc2N1`, the max response with HEK293 was -7.13% (inactive); in the experiment with KB-3-1 it was -0.483% (inactive) and -0.724% (inactive). Also, the compound was classed as inactive in the experiment on HaCat [1], in the experiment on NIH3T3 and in the experiment with HACAT [2] (setting [3]). In addition, the Potency result with MCC-13, in the experiment on MCC-26, with MKL-1 and in the experiment with MKL-2 was “inactive” throughout.

As to `CCCC(CCC)C(=O)O`, the max response is -7.93% (inactive) and 2.58% (inactive) with HEK293; 2.57% (inactive) in the experiment with HaCat [1]; 5.52% (inactive) and 6.84% (inactive) in the experiment on KB-3-1; 0.659% (inactive) in the experiment on NIH3T3. Moreover, the compound was classed as inactive in the experiment on HaCat [1] and with HACAT [2] (setting [3]). The Potency result with MCC-13, with MKL-1 and in the experiment on MKL-2 was “inactive” each time.

`NCCCC(N)(C(=O)O)C(F)F` (centres undefined): the max response with HEK293 is -1.85% (inactive) and -25.2% (inactive); with HaCat [1], -8.41% (inactive); in the experiment with KB-3-1, -4.94% (inactive) and 7.79% (inactive); with NIH3T3 it was -17.4% (inactive). Moreover, the compound was called inactive in the experiment on HaCat [1] and with HACAT [2] (setting [3]). Moreover, the Potency entry with MCC-13, with MKL-1 and with MKL-2 was “inactive” each time.

Take `CC(c1cc2ccccc2s1)N(O)C(N)=O` (centres undefined): the outcome in the experiment with HEK293, in the experiment on NIH3T3 and with HEK293T was inactive. Also, the max response with HaCat [1] was -0.226% (inactive) and -8.25% (inactive); with KB-3-1, 0.162% (inactive) and -9.2% (inactive); in the experiment on NIH3T3 it was 3.52% (inactive). The Potency result with MCC-13, with MCC-26, in the experiment on MKL-1 and in the experiment on MKL-2 was “inactive” in each case.

As to `C[C@]12CC[C@H](O)CC1=CC[C@@H]1[C@H]2CC[C@]2(C)C(c3cccnc3)=CC[C@H]12`, the max response in the experiment with HEK293 was -4.02% (inactive); in the experiment on KB-3-1, -14.4% (inactive); with NIH3T3, 0.502% (inactive). Moreover, the compound was classed as inactive in the experiment with HaCat [1]. Besides, the outcome in the experiment with HACAT [2] (setting [3]) is “inactive [at 17.4 µM]”. For the same compound, the Potency entry in the experiment on MCC-13, in the experiment on MCC-26, in the experiment on MKL-1 and with MKL-2 was “inactive” in each case.

For `Nc1ccc(S(=O)(=O)Nc2ccnn2-c2ccccc2)cc1`, the max response in the experiment with HEK293 is -2.4% (inactive) and -5.26% (inactive); in the experiment with KB-3-1 it was -3.13% (inactive) and 3.95% (inactive); in the experiment with NIH3T3 it was 4.45% (inactive) and 3.04% (inactive). The compound was called inactive with HaCat [1], with HACAT [2] (at 17.4 µM (top of the series)) and in the experiment on HACAT [2] (at 44.8 µM (top of the series)). For the same compound, the Potency entry in the experiment with MCC-13, in the experiment with MCC-26, with MKL-1 and in the experiment with MKL-2 was “inactive” throughout.

Regarding `Cc1cc(SCc2sc(-c3ccc(C(F)(F)F)cc3)nc2C)ccc1OCC(=O)O`, the max response is 3.06% (inactive) and 3.28% (inactive) in the experiment on HEK293; -0.39% (inactive) and 1.93% (inactive) in the experiment on HaCat [1]; 0.144% (inactive) with KB-3-1. For the same compound, the compound was called inactive in the experiment on KB-3-1 and with NIH3T3. Besides, the Potency entry with MCC-13, in the experiment on MKL-1 and in the experiment on MKL-2 was “inactive” each time.

Take `COc1ccc(-c2oc3cc(OC)ccc3c2C(=O)c2ccc(C#N)cc2)cc1`: the compound was classed as inactive with HEK293, with HaCat [1], in the experiment with KB-3-1, in the experiment with NIH3T3, in the experiment with HACAT [2] (setting [3]) and in the experiment on HEK293T. Besides, the Potency result in the experiment with MCC-13, in the experiment with MCC-26 and in the experiment on MKL-1 was “inactive” throughout.

`OC[C@H](Cc1ccccc1)Nc1nc(Oc2ccc3c(c2)CCC3)nc2c1ncn2Cc1ccc(-c2ccccc2)cc1`: in the experiment with HEK293, the Potency was 8.33 µM (active). Moreover, the compound was called inactive in the experiment on HaCat [1] and with HACAT [2] (setting [3]). Moreover, the max response with KB-3-1 is -22.3% (inactive); in the experiment on NIH3T3, 1.2% (inactive). The Potency result in the experiment with MCC-13, in the experiment on MCC-26, in the experiment on MKL-1 and in the experiment on MKL-2 was “inactive” throughout.

For the compound `Cc1[nH]c(=O)c(C#N)cc1-c1ccc2nccn2c1`, the max response with HEK293 is 3.47% (inactive); in the experiment on HaCat [1] it was -13.2% (inactive) and -27.6% (inactive); in the experiment on KB-3-1, -3.5% (inactive) and -14.6% (inactive); in the experiment on NIH3T3, -20.6% (inactive). The compound was called inactive in the experiment with NIH3T3. Besides, the Potency result in the experiment on MCC-13, with MCC-26, in the experiment on MKL-1 and in the experiment with MKL-2 was “inactive” each time.

Regarding `CNC(=O)c1ccc(N2C(=S)N(c3ccc(C#N)c(C(F)(F)F)c3)C(=O)C2(C)C)cc1F`, the figures for the max response in the experiment with HEK293, in the experiment with KB-3-1 and with NIH3T3 were -4.81% (inactive), 8.38% (inactive) and -6.26% (inactive), respectively. Also, the compound was classed as inactive with HaCat [1] and in the experiment with HACAT [2] (setting [3]). The Potency entry in the experiment with MCC-13, with MCC-26, with MKL-1 and in the experiment with MKL-2 was “inactive” in each case.

For the compound `CCCc1nc2c(C)cc(-c3nc4ccccc4n3C)cc2n1Cc1ccc(-c2ccccc2C(=O)O)cc1`, the outcome with HEK293, in the experiment with HaCat [1], in the experiment on NIH3T3, in the experiment with HACAT [2] (setting [3]) and with HEK293T was inactive. Also, the max response in the experiment with KB-3-1 was 14.7% (inactive) and 4.38% (inactive); with NIH3T3, 1.27% (inactive). Further, the Potency result in the experiment with MCC-13, with MCC-26, in the experiment on MKL-1 and in the experiment with MKL-2 was “inactive” throughout.

As to `COc1cccc2cc(-c3nc(C4CCC(C(=O)O)CC4)n4ncnc(N)c34)[nH]c12` (centres undefined), the Potency was 5.9 µM (active) and 3.66 µM (active) with HEK293; 2.35 µM (active) in the experiment on KB-3-1; 7.31 µM (active) in the experiment on NIH3T3. In addition, the figures for the max response in the experiment with HaCat [1] and with NIH3T3 were -14.5% (inactive) and -35.2% (inactive), respectively. In addition, the Potency result in the experiment on MCC-13, with MCC-26, in the experiment with MKL-1 and in the experiment on MKL-2 was “inactive” each time.

In the case of `NC(=O)c1ccc(I)c([N+](=O)[O-])c1`, the result with HEK293, in the experiment on HaCat [1], in the experiment with HACAT [2] (setting [3]) and with HEK293T was inactive. Also, the max response was 7.82% (inactive) in the experiment with KB-3-1 and -1.58% (inactive) with NIH3T3. In addition, the Potency result with MCC-13, in the experiment on MCC-26, with MKL-1 and in the experiment on MKL-2 was “inactive” throughout.
